Assay outcomes (PubChem BioAssay)
Most compounds without a hit are left out; they make up all but 2.9% or so of the library.
sPLA2-III inh: Blocks human group III sPLA2 activity | Q9NZ20 | 0.56% of 370,000 active | inhibition, % at 12.2 µM | AID 743126 | QFRET BODIPY PC-A2 liposome hydrolysis, fluorescence;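 active = inhibition above mean plus 3 SD of compounds lying within the high and low control bounds, cut at about 19% in these data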;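 note: 0% = median of test compound wells and 100% = no enzyme DMSO wells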
Target sequence (Q9NZ20 whole entry, looked up): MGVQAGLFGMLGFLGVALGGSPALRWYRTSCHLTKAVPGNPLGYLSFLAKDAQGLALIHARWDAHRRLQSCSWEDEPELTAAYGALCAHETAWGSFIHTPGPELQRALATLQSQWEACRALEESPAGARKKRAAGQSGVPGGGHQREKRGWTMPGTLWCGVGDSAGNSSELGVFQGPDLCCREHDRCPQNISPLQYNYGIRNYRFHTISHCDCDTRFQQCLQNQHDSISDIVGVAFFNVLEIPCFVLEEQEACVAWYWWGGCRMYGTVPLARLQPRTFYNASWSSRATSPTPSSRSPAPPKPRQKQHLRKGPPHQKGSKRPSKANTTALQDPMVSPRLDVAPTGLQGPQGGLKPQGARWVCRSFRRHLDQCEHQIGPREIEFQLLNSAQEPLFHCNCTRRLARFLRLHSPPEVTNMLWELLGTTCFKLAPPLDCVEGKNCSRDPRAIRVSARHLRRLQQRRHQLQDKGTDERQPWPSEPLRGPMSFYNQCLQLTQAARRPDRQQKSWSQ
Rtt109 HAT inh: blocks Candida albicans Rtt109/Vps75 acetyltransferase activity. Q5AAJ8. purified Rtt109/Vps75, ThioGlo CoA-SH fluorescence, 4 h. inhibition, % at 34.9 µM. 0.16% of 330,000 active;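 active = inhibition of at least 50% in every replicate; inconclusive = best replicate reaches 50% inhibition but some replicates fall short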
ABHD5-PLIN5 inh: ABHD5-PLIN5 protein interaction inhibition; Split G. princeps luciferase complementation, luminescence, 4 h; 0.78% of 360,000 active; AID 602281; inhibition, % at 4 µM;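 active = inhibition above the mean inhibition across every tested compound plus 3 SD, cut at about 22% in these data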;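 note: 0% = DMSO only wells and the 100% control is not disclosed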
Myeloid diff MLP: myeloid differentiation induction. ER-HoxA9 myeloid progenitors, lysozyme-GFP differentiation, flow cytometry. calls only at 10 µM. 1% of 360,000 active;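 active = normalized GFP-positive differentiation at or above the plate's own cutoff, the solvent-only control mean plus 3 SD; inconclusive = no clear call, values can overlap the other calls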;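 note: cells exposed to compound for four days before flow analysis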
Cardio protect: protects H9c2 cardiomyocytes from peroxide injury; AID 588492; 0.63% of 360,000 active; H2O2 injury protection, ATPLite, 2 h; protection from H2O2 cell death, % at 20 µM;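 active = compounds giving at least 50% protection of heart cells from peroxide-induced death in the single-dose screen, raw or plate-pattern-corrected value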;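 note: 0% = DMSO wells with peroxide and 100% = DMSO wells without peroxide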
DAGLB inhibitor: diacylglycerol lipase beta (human) inhibition; Q8NCG7; HEK293T DAGLB membrane lysate, EnzChek fluorogenic substrate; inhibition, % at 5.17 µM; 0.059% of 340,000 active; in the data active = inhibition above about 34%;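 note: 0% = enzyme with vehicle and 100% = wells lacking enzyme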
ABHD5 PLIN5 conf: ABHD5-PLIN5 interaction inhibition, confirmed; AID 651612; shares compounds with ABHD5-PLIN5 inh; 67% of 2,200 active; biochemical ABHD5-PLIN5 interaction, luminescence; inhibition, % at 4 µM; in the data active = inhibition above about 23%;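 note: 0% = DMSO vehicle wells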
HNF4 split-luc: HNF4 split-luciferase signal hit, counter-screen | inhibition, % at 4 µM | HNF4 dimerization, luminescence, biochemical | 77% of 2,200 active | shares compounds with ABHD5-PLIN5 inh;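 active = mean inhibition across replicate wells exceeding the computed hit threshold, cut at about 13% in these data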;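 note: light from luciferase halves that rejoin when HNF4 fusion proteins dimerize; 0% = DMSO only wells and the 100% control is not given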
The depositor's hits bear a star; i = inactive; ? = inconclusive; / = not tested or not shown.

SMILES	sPLA2-III inh	Rtt109 HAT inh	ABHD5-PLIN5 inh	Myeloid diff MLP	Cardio protect	DAGLB inhibitor	ABHD5 PLIN5 conf	HNF4 split-luc
O=C(Nc1nnc(-c2ccccc2F)s1)c1cccnc1	-2.7	0.7	2.3	i	-7.9	-0.7	/	/
CCOC(=O)C1CCCCN1C(=O)/C(=C/c1ccc(OC)cc1)c1ccc(OC)c(OC)c1 (stereo unspecified)	-6.7	14.2	24.5*	i	11.4	0.4	-3.8	-0.2
CCOc1ccccc1/C=C/c1nc2ccccc2[nH]c1=O	1.4	6.6	26.9*	i	2.8	1.2	50.0*	46.4*
CCCCCCN1C[C@@H](n2cc(-c3ccc(F)cc3)nn2)[C@H](O)C[C@@H]1c1ccc(Cl)cc1	-1.2	/	5.5	i	-44.3	-15.1	/	/
COc1ccc(/C=C/C(=O)c2ccncc2)c2ccccc12	-3.8	-0.9	56.2*	i	-5.7	-0.8	83.8*	79.0*
C#CCOCCOCCOCCNc1nc(N2CCN(C(=O)CCCCCCCCCCNC(=O)[C@@H](CCSC)n3cc(CCO)nn3)CC2)nc(N2CCN(C(=O)CCCCCCCCCCNC(=O)[C@H](CCSC)n3cc(CCO)nn3)CC2)n1	-70.8	0.8	43.7*	i	6.5	0.9	9.4	-19.7
CN1CCN(C2=C(NS(=O)(=O)c3cccs3)C(=O)c3ccccc3C2=O)CC1	2.4	-12.6	-15.0	i	-11.8	2.2	/	/
Cc1cccc(NC(=O)c2ccc(NC(=O)c3ccccc3Br)cc2)c1	-1.0	12.6	0.2	i	-4.5	-1.4	/	/
CC(=O)Oc1ccc(N2C(=O)C3C4C=CC(CO)(O4)C3C2=O)cc1 (stereo unspecified)	-4.9	6.4	26.3*	i	-24.0	-3.7	13.7	67.0*
CC(C)C[C@@H]1CN=C(N)N1C[C@@H]1CCCN1C[C@H](C)N1C[C@@H](Cc2ccccc2)N(CCc2ccc(Cl)c(Cl)c2)C1=N	/	75.2*	27.4*	i	11.9	1.8	13.7	2.2
CC(C)NC(C(=O)Nc1cc(Cl)cc(Cl)c1)c1ccccc1 (stereo unspecified)	3.3	0.8	54.4*	i	-16.8	-6.4	8.9	4.3
COc1cc2c(cc1NC(=O)CC1SC(N3CCCC3)=NC1=O)oc1ccccc12 (stereo unspecified)	-21.0	1.0	28.7*	i	28.1	5.0	16.1	9.7
COC(=O)[C@]12C[C@H](CC(=O)NCCCN3CCCC3=O)C(=O)N(Cc3ccccc3)C1=C[C@H](C1CCCC1)O[C@@H]2C	-2.7	/	/	/	/	/	/	/
COc1cc(/C=N/N=C(N)N)ccc1OCc1ccc(Cl)cc1	-6.5	?	23.6*	i	-23.2	3.3	8.2	6.4
C#CCOCCOCCOCCNc1nc(N2CCN(C(=O)[C@H](CCCCN)n3cc(CN)nn3)CC2)nc(N2CCN(C(=O)[C@H](CCCCN)n3cc([C@@H](N)[C@H](C)CC)nn3)CC2)n1	-0.7	6.2	6.6	i	6.3	2.0	/	/
COc1cccc(NC(=O)CN(C)C(=O)CCNC(=O)c2ccc(Br)cc2)c1	1.7	2.1	-4.5	i	-0.7	-2.9	/	/
COc1ccc(C(=O)/C=C2/C(=O)Nc3ccccc32)c(OC)c1	2.5	-31.7	69.2*	?	-3.9	2.2	94.7*	98.2*
CCN(CC)C(=O)C1=C(C)N(Cc2ccc(OC)cc2)C(=O)C(CC(=O)NCCCN(C)C)C1 (stereo unspecified)	2.1	/	-5.6	i	14.2	-0.2	/	/
CCOc1ccc2[nH]c(=O)c(CN(Cc3ccco3)C(CC)c3nnnn3Cc3ccccc3)cc2c1 (stereo unspecified)	-26.0	-9.3	24.0*	i	85.5*	-0.7	10.7	21.3*
COc1ccc(S(=O)(=O)N(C(C)=O)c2ccc3oc(=O)sc3c2)cc1	-37.2	-4.6	28.7*	i	4.3	10.4	-54.9	16.4*
O=C(Oc1ccccc1/C=C\C(=O)c1cc2ccccc2o1)c1ccccc1	-13.1	2.7	30.5*	i	-21.4	3.0	98.7*	100.8*
O=C(COC(=O)c1ccccc1Br)NC1CCCCCCC1	-11.3	-0.2	-7.7	i	-3.0	-7.5	/	/
CC(C)(C)n1nnnc1CN(Cc1ccco1)Cc1cc2cc3c(cc2[nH]c1=O)OCO3	0.0	-12.6	42.4*	i	34.8	-3.5	23.9*	33.8*
COc1ccc(/C=C/C(=O)CCC(=O)O)cc1	5.2	-1.7	-2.8	i	-1.8	-0.6	/	/
Cc1ccc(NC(=O)C(=O)NC(C)C2COc3ccccc3O2)cc1 (stereo unspecified)	3.8	-9.8	-7.5	i	1.6	-8.9	/	/
SMILES	sPLA2-III inh	Rtt109 HAT inh	ABHD5-PLIN5 inh	Myeloid diff MLP	Cardio protect	DAGLB inhibitor	ABHD5 PLIN5 conf	HNF4 split-luc
NC(=O)c1ccccc1NC(=O)COc1ccc(Cl)cc1	2.8	-2.0	46.3*	i	-4.8	-2.0	4.8	-1.8
COc1ccc(-c2c(C#Cc3ccsc3)c3cc(-c4cccc5[nH]ccc45)ccc3n2C)cc1	-0.3	-6.4	-0.8	i	1.5	-3.2	/	/
CC(C(Sc1ccccc1N)c1ccccc1)[N+](=O)[O-] (stereo unspecified)	1.6	/	26.7*	i	-11.3	-1.5	63.4*	77.3*
CC(C)CCNC(=O)C1CCN(Cc2cccc(OCc3ccccc3)c2)CC1	-11.3	3.6	2.2	i	0.0	-1.1	/	/
COc1ccc(OC)c(NC(=O)CSc2nccn2Cc2ccco2)c1	5.1	-3.2	-0.4	i	-5.4	0.7	/	/
O=c1[nH]sc2ccccc12	-5.4	-0.4	65.0*	?	-39.4	-1.8	65.8*	109.3*
O=C(N/N=C/c1ccccn1)c1ccccc1	0.5	3.3	-0.7	i	19.1	1.6	/	/
COc1ccc(C(=O)CSc2nnc(CN3CCCC3)n2-c2ccc(F)cc2)c(OC)c1	-29.2	2.2	5.5	i	2.0	0.2	/	/
Fc1ccccc1CSc1nnc(-c2cnccn2)n1Cc1ccco1	0.9	3.1	-0.2	i	7.7	0.7	/	/
COc1ccc(/C=C/C(=O)NCC(=O)N/N=C/c2cc(Br)ccc2OC)cc1	11.4	-6.2	1.6	i	4.4	-3.2	/	/
CC(=O)Nc1ccc(NC(=O)c2nc(S(=O)(=O)Cc3ccccc3)ncc2Cl)cc1	-1.6	113.3*	57.9*	i	-17.3	1.1	81.3*	93.7*
COc1cccc(NC(=O)COc2coc(CN3CCN(c4ccccc4)CC3)cc2=O)c1	0.6	26.7	24.8*	i	1.8	0.6	6.5	0.6
C=CC[C@]12CC=CC(=O)[C@@]1(O)O[C@H](c1ccc(OC)c(OC)c1)[C@H]2C	-12.7	9.4	27.0*	?	-2.2	11.0	50.0*	35.9*
NC(=O)C1=C[C@H](c2coc3ccccc3c2=O)C[C@H](OCCCCO)O1	7.2	-4.9	23.3*	i	0.2	-0.7	2.0	6.2
COc1ccc(C(=O)/C=C2/C(=O)Nc3ccccc32)cc1OC	1.3	8.0	42.9*	i	10.6	1.4	53.4*	85.1*
O=C(/C=C/c1ccccc1)CC(O)(c1ccccc1)C(F)(F)C(F)F (stereo unspecified)	-1.9	0.4	82.2*	i	-8.7	3.8	98.3*	77.0*
